Compounds with a hit are over-represented: about 12% of the library has one in this group of screens.
PLK1 PBD block = blocks phosphopeptide binding to human PLK1 polo-box domain; P53350; Plk1 PBD binding of FITC phosphopeptide, fluorescence polarization; Potency, µM, for the others: max response, negative = inhibition, usual class: inhibitors; 360,000 tested, 2.8% active; AID 720504; further: series mostly up to about 57 µM; nearly all actives have a fitted effect of over 65% in size
Gal4-VP16 FLuc = counter-screen for ROR gamma inhibitors: Gal4-VP16 reporter; Drosophila S2 Gal4-VP16 UAS-luciferase, luminescence, 20 h; Potency, µM (highest dose often 53.6 µM), without a hit: top-dose activity, negative = inhibition, most hits filed as inhibitors; 310,000 tested, 3.5% active;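 further: Gal4-VP16 expression switched on by copper sulfate through the metallothionein promoter; nearly all actives have a fitted effect of over 50% in size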
ALDH1A1 inh = inhibitors of human aldehyde dehydrogenase 1A1 | 220,000 tested, 7.3% active | Potency, µM (top dose mostly 75.3 µM), for inactives: at the highest dose activity, negative = inhibition, actives largely listed as inhibitors | AID 1030 | P00352 | Purified ALDH1A1, NADH fluorescence, propionaldehyde substrate; active means well fitted inhibition curve with a large enough effect, not every such curve was filed as active; inconclusive means small, poorly fitted or top-dose-only effect, or another doubt; inactive means no such curve, though single readings can be large or run the other way;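 further: plate controls were no enzyme wells and a reference inhibitor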
Target sequence (P00352 whole entry, looked up): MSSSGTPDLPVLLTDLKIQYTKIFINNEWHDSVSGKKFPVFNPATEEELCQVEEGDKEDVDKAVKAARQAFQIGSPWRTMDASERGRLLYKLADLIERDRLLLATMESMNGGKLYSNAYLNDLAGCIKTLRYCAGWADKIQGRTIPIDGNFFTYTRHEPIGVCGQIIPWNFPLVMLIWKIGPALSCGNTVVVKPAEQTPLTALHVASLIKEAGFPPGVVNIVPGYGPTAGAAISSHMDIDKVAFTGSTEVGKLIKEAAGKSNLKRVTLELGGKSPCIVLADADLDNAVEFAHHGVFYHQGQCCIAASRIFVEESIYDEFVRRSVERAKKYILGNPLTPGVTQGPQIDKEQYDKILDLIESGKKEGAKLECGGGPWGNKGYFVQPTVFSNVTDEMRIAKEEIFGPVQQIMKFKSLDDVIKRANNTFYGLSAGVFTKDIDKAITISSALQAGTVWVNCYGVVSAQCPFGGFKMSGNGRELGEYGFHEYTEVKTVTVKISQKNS
RORg inh = blocks mouse ROR gamma transcriptional activity. Drosophila S2 Gal4-RORgamma UAS-luciferase reporter, 20 h. AID 2551. 310,000 tested, 5.4% active. Potency, µM (top dose mostly 53.6 µM), without a hit: at the highest dose activity change, negative = inhibition, most hits filed as inhibitors; further: nearly all actives have a fitted effect of over 60% in size
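ROR gamma transcriptional activity was tracked as Gal4-UAS luciferase output in stably transfected Drosophila Schneider cells, with compound added 1 hr before 700 uM copper sulfate induction and a 20 hr ambient-temperature incubation.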
Sfp inh = Sfp phosphopantetheinyl transferase inhibition; Biochemical Sfp PPTase activity, qHTS; AID 1490; Potency, µM, for inactives: largest response in the series, negative = inhibition, usual class: inhibitors; 310,000 tested, 3.5% active;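 further: the enzyme is Sfp with the accession as filed and its product quenches rhodamine fluorescence; 0% = enzyme reaction without inhibitor and -100% = no enzyme wells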
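Fluorescence-quenching assay with 15 nM Sfp, 5 uM rhodamine-CoA and 12.5 uM BHQ-2-labelled ybbR peptide in pH 7.6 Hepes/MgCl2 buffer. Enzyme was pre-incubated with compound for 15 min at room temperature. Rate was taken from the 30-min fluorescence change (525/598 nm).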
An asterisk follows results filed as active; ? = inconclusive; nt = no result shown. Unless noted, the call rests on the fitted dose curve; in most records, active means well fitted curve in the direction sought with a large enough effect; inconclusive means small, poorly fitted or top-dose-only effect, or another doubt; inactive means no such curve, though single readings can be large; an effect the other way counts as inactive or inconclusive. Unless noted, on the % scale 0 is the no-effect control and ±100 the full control effect; potency means the concentration at half of the fitted maximal effect.

SMILES	PLK1 PBD block	Gal4-VP16 FLuc	ALDH1A1 inh	RORg inh	Sfp inh
Cn1cnnc1Sc1ccc(/C=C(\CCC(=O)O)c2nc3ccccc3s2)cc1[N+](=O)[O-]	-3%	12%	12µM*	3%	-14%
CCCCCCCCCCCCCCCC(=O)C(F)(F)F	nt	-5%	-2%	-1%	15%
CC(C)Cn1c(-c2ccccc2)nc(=S)c2c1CCCC2	-18%	-16%	-13%	20µM*	10%
CC(C)C1CC(=O)NC(SCC(=O)Nc2ccc(Br)cc2)=C1C#N (centres undefined)	-2%	-29%	8.9µM*	?	0%
Cc1ccc(NCN2C(=O)C(=O)c3ccccc32)nc1	-19%	-7%	0.14µM*	-39%	8%
O=C(c1csnn1)N1CCC2(CC1)CCN(c1ccncc1)CC2	nt	2%	1%	0%	-1%
Fc1cccc(NC(=S)Nc2ccc(Br)cc2)c1	?	?	-20%	?	-14%
Cc1ccc(/C=C(\CCC(=O)O)c2nc3ccccc3s2)cc1[N+](=O)[O-]	?	-17%	?	8%	-2%
C/C(O)=C(/C#N)c1nc2ccccc2[nH]1	-1%	?	1%	7.9µM*	10%
CC(C)(C)NC(=O)C1C(c2ccccc2)=Nc2ccccc2N1C(=O)c1ccc(C(F)(F)F)cc1 (centres undefined)	-2%	nt	nt	nt	nt
Brc1ccc(NC2=Nc3ccccc3CC2)cc1	12µM*	?	-5%	?	6%
Oc1cc(CNC2CCCCC2)c(O)cc1CNC1CCCCC1	5.3µM*	nt	nt	nt	nt
COc1ccc(C2=NN(C(=O)CSc3nc4ccccc4s3)C(c3ccc(OC)cc3)C2)cc1 (centres undefined)	-2%	7.1µM*	?	?	7%
CCC(c1nc2ccccc2[nH]1)N(CCCn1ccnc1)C(=O)c1ccc(C(F)(F)F)cc1 (centres undefined)	2%	nt	nt	nt	nt
Cc1cc(C)c(NS(=O)(=O)c2cccc3cccnc23)c(C)c1	-7%	-13%	2%	-30%	5%
Clc1ccc(-c2nnc(NCc3ccccc3)c3ccccc23)cc1	-3%	-7%	22µM*	14%	-1%
Cc1cccc(C)c1-n1nnnc1C1c2ccccc2C(=O)N1CCc1ccc(O)cc1 (centres undefined)	-11%	nt	nt	nt	nt
Cc1ccc(NC(=S)NC(NC(=O)c2ccco2)C(Cl)(Cl)Cl)cc1 (centres undefined)	-4%	7.1µM*	28µM*	11µM*	6%
CC(C)(C)NC(=S)NC(=O)C12CCC3CC(CC(C3)C1)C2	-8%	0%	?	0.71µM*	3%
COc1cc(C(O)c2nc(-c3csc4ccccc34)cs2)ccc1F (centres undefined)	-1%	nt	nt	nt	nt
Cc1cccc(NS(=O)(=O)c2cccc(C(=O)NCC3(N4CCOCC4)CCCCC3)c2)c1	-2%	nt	nt	nt	nt
CCCc1nc2sc3ccccc3c(=O)c2c(=O)n1Cc1ccccc1	-1%	nt	nt	nt	nt
COC(=O)[C@]12CCCCC=C1N(CCc1ccc(OC)c(OC)c1)C(=O)[C@H](CC(=O)NCCCCc1ccccc1)C2	0%	nt	nt	nt	nt
COc1ccc(/C=C2\SC(=S)N(CCC(=O)Nc3cccc(C(=O)O)c3)C2=O)cc1	-18%	-2%	nt	?	-12%
COc1cccc(NC(=O)/C=C/c2ccco2)c1	-13%	8%	25µM*	27%	35µM*
SMILES	PLK1 PBD block	Gal4-VP16 FLuc	ALDH1A1 inh	RORg inh	Sfp inh
O=C(c1ccsc1)N1CCCC(N2CCN(c3cccc(C(F)(F)F)c3)CC2)C1 (centres undefined)	-2%	-4%	nt	?	3%
O=C(O)COc1ccc(/C=N/NC(=O)c2ccc(-c3csc(Nc4ccc(Cl)cc4)n3)cc2)cc1	?	3%	nt	3%	45µM*
Cc1ccc2[nH]c(=O)c(CN(Cc3ccc4c(c3)OCO4)Cc3nnnn3C3CCCC3)cc2c1	-8%	-20%	20µM*	22%	4%
O=C(CN1C(=O)NC2(CCCCCC2)C1=O)c1cccs1	-3%	nt	nt	nt	nt
COc1ccc(/C=C2\SC(=O)N(CCCC(=O)Nc3cc(Cl)ccc3C(=O)O)C2=O)cc1	-24%	nt	nt	nt	nt
O=C(N/N=C/c1ccncc1)C12CC3CC(CC(C3)C1)C2	38µM*	16%	0%	-20%	17%
Cc1nc2sc(C(c3ccco3)N3CCN(C(c4ccccc4)c4ccccc4)CC3)c(O)n2n1 (centres undefined)	-15%	-9%	?	-16%	7.9µM*
COc1cc(C2CC(=O)Oc3cc(C)c(Cl)c(C)c32)cc(OC)c1OC (centres undefined)	-7%	nt	nt	nt	nt
CC(=O)Nc1ccc(-c2csc(N/N=C(/C)c3ccccc3)n2)cc1	-25%	16%	nt	-20%	40µM*
CNC(=S)Nc1cc2oc3ccccc3c2cc1OC	0%	13µM*	nt	7.9µM*	4%
N#C/C(=C\c1ccc(N2CCOCC2)c([N+](=O)[O-])c1)c1nc2ccccc2[nH]1	-6%	?	?	?	-9%
COc1ccc(CCNC(=O)c2c(C)nn(-c3ccccc3)c2Cl)cc1OC	4%	5%	nt	33%	6%
Cn1nc(C(=O)N2CCN(C(c3ccccc3)c3ccccc3)CC2)c2ccccc2c1=O	-10%	-4%	?	23%	-21%
FC(F)Sc1ccc(NC(=S)NC2CCCCC2)cc1	-18%	?	?	8.9µM*	-8%
Cn1c(Cn2nnc3ccccc32)nnc1SCC(=O)N1CCc2ccccc21	-2%	2%	28µM*	8%	8%
Cc1cc2[nH]c(=O)cc(-c3ccccc3)n2n1	-10%	18µM*	nt	11µM*	-18%
N#Cc1cc([N+](=O)[O-])c(-n2nnc3ccccc32)c([N+](=O)[O-])c1	11µM*	3%	0%	-17%	9%
CCOC(=O)N1C(COCc2ccccc2)C=CCS1(=O)=O (centres undefined)	nt	-1%	nt	16%	28%
Cc1ccc(C(=O)COC(=O)c2ccc3c(c2)C(=O)N(c2cccc4ncccc24)C3=O)cc1	-2%	?	8%	?	79µM*
COCCCNC(=O)c1cc(S(=O)(=O)N2CCC3(CC2)OCCO3)ccc1F	6%	nt	nt	nt	nt
NC(=O)COC(=O)CCCSc1nc2ccccc2s1	5%	13µM*	6%	7.9µM*	13%
Cn1cnnc1SCC(=O)c1ccc2c(c1)OCCO2	?	21%	8.9µM*	14%	?
COc1ccc(C2CC(c3ccccc3)Oc3ccc(OC)cc32)cc1 (centres undefined)	nt	-5%	nt	28%	4%
COc1ccc(-c2ccc(=O)n(Cc3ccccc3)n2)cc1	-4%	1%	nt	8%	0%
